HepG2 tox = kills HepG2 cells in TGF-b inhibitor counter-screen; HepG2 CAGA-GFP viability, ATP luminescence, 18 h; Potency, µM (highest dose often 46.1 µM), for inactives: top-dose activity change, negative = cytotoxicity, most hits filed as cytotoxic; actives 0.76% (n = 410,000); AID 588856; also: potency is read from the fitted curve at half-maximal effect
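CellTiter-Glo luminescence gave cytotoxicity after 18 hours at 37 degrees C. The cells were HepG2 CAGA-GFP in 1% FBS DMEM, stimulated with 500 pg/mL TGF-beta after compound addition. %Activity was normalised to no-cell wells (complete cell-killing) and DMSO (no toxicity), and curves were fitted and classified.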
S2 tox = cell viability loss in ATXN counter-screen; S2 cells (HEK-293 line with an ATXN2-luciferase reporter) viability, CellTiter-Fluor protease fluorescence, 24 h; Potency, µM (top dose mostly 56.7 µM), usual class: cytotoxic; actives 0.49% (n = 400,000); AID 651635; also: potency is read from the fitted curve at half-maximal effect; nearly all actives have a fitted effect of over 40% in size
TGFb SMAD3 inh = blocks TGF-b signaling; HepG2 CAGA-GFP TGF-b/SMAD3 reporter, GFP fluorescence, 18 h; TGF-beta stimulated, 500 pg/mL final; Potency, µM (series often up to 46.1 µM), without a hit: at the highest dose activity, negative = inhibition, hits mostly inhibitors; actives 1.2% (n = 410,000); also: potency is read from the fitted curve at half-maximal effect; % is scaled to controls: 0 for no effect and ±100 for the full control effect; nearly all actives have a fitted effect of over 65% in size
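TGF-beta reporter screen: HEPG2 CAGA-GFP, 1% FBS, 500 pg/mL TGF-beta final, 18 h; per-cell GFP summed per well; curves fitted and categorized by class.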
ATXN2 expr inh = reduces ATXN2 reporter expression in HEK-293 cells | HEK-293 ATXN2-luciferase reporter, luminescence, 24 h | Potency, µM (doses to about 57 µM), without a hit: at the top dose activity change, negative = inhibition, most hits filed as inhibitors | actives 0.72% (n = 360,000) | AID 1745845; also: potency is read from the fitted curve at half-maximal effect; % is scaled to controls: 0 for no effect and ±100 for the full control effect; nearly all actives have a fitted effect of over 55% in size
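qHTS (up to 57 uM final) was run with 24 h compound exposure of reporter cells at 37 °C. Each well was multiplexed: SteadyGlo luminescence measured ATXN2-luciferase expression after a fluorogenic Gly-Phe-AFC viability readout (25 uM final).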
LDHA inh = inhibitors of human lactate dehydrogenase A | activity change, % (values are at about 110 or 230 µM) | actives 0.15% (n = 480,000) | purified LDHA, NADH/diaphorase-resazurin fluorescence; hits give low values | P00338 | AID 1347041; in the data active = activity change below about -30%; inconclusive = mostly about -25% to -30%;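 also: plate controls were DMSO wells for no effect and wells without enzyme for full effect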
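Human LDH5 at 2 nM final in Tris HCl pH 7.4 with 0.06 mM NADH and 0.2 mM pyruvate, reacted 5 minutes at room temperature. Remaining NADH coupled via diaphorase/resazurin; resorufin fluorescence read at 0 and 20 minutes, normalized to enzyme-free and DMSO wells.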
mIDH1 inhibitor = inhibitors of human mutant IDH1 R132H; O75874; actives 0.093% (n = 390,000); IDH1-R132H enzyme, NADPH consumption, diaphorase/resazurin fluorescence; Potency, µM (titrated, usually from 76.6 µM), for inactives: top-dose activity change, negative = inhibition, hits mostly inhibitors; also: potency is read from the fitted curve at half-maximal effect; % is scaled to controls: 0 for no effect and ±100 for the full control effect; nearly all actives have a fitted effect of over 65% in size
Target sequence (O75874 whole entry R132H, stated change not applied): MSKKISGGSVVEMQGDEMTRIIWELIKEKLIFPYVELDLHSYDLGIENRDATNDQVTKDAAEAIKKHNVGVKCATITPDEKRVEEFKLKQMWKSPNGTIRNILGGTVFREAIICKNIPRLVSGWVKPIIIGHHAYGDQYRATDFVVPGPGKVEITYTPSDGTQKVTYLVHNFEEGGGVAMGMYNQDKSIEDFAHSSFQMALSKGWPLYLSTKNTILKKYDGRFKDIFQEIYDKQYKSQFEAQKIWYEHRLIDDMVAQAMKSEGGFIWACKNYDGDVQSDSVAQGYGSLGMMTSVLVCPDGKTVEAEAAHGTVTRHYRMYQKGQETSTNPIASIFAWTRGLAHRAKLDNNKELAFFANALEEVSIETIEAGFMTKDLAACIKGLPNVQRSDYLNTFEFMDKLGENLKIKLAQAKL
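IDH1-R132H (0.5 ug/mL dispensed) in pH 7.5 Tris buffer was preincubated 30 min with compound, then given a substrate mix of 0.016 mM NADPH and 2 mM alpha-KG for 80 min at room temperature; remaining NADPH was read by diaphorase/resazurin fluorescence.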
Starred values were filed as active, the others as inactive; i = inactive; u = inconclusive; x = no result given. A selection: hits, their analogues and other compounds. The true share with any hit is near 2.2%. Unless noted, calls follow the shape of the dose curve; as a rule, active = well fitted curve in the direction sought with a large enough effect; inconclusive = small, poorly fitted or top-dose-only effect, or another doubt; inactive = no such curve, though single readings can be large; an effect the other way counts as inactive or inconclusive.

SMILES | HepG2 tox | S2 tox | TGFb SMAD3 inh | ATXN2 expr inh | LDHA inh | mIDH1 inhibitor
CC(C)Oc1ccc(C(CCN)C2CCCCC2)cc1 (centres undefined) | 11.2µM* | x | u | u | -15.4 | 0.0%
C(=C\c1ccccc1)/CN1CCN(C(c2ccnc3ccccc23)c2nnnn2C2CCCC2)CC1 (centres undefined) | -43.7% | u | 10µM* | -26.1% | -4.4 | x
COc1ccc(-c2nc(CSCC(=O)NCCC3=CCCCC3)c(C)o2)cc1OC | -24.3% | u | -13.0% | 2.1% | -2.7 | 1.9%
C=CC(=O)Nc1cccc(Oc2cc(Cl)nc3[nH]ccc23)c1 | -21.2% | 17.8µM* | u | u | -2.2 | 5.9%
CCNC(=O)Nc1ccc2c(c1)c(=O)n(C)n2CC=C(C)C | -18.9% | i | -1.2% | 5.7% | 10.5 | x
NC(=O)CC(NC(=O)c1ccc(Br)cc1)c1ccc(N2CCN(c3ccc(F)cc3)CC2)c([N+](=O)[O-])c1 (centres undefined) | -33.2% | u | -22.2% | 0.0% | 2.8 | 4.1%
O=C(CNC(=O)c1ccco1)Nc1ccc(F)cc1 | 30.5% | i | -2.6% | 5.8% | -4.5 | 3.6%
C=C(C)c1cccc(C(C)(C)NC(=O)Nc2nncs2)c1 | -12.7% | i | -6.3% | -4.9% | -5.9 | 3.2%
Cc1ccccc1CNC(=O)Nc1ccc2c(c1)N(C)C(=O)c1ccccc1S2 | -32.8% | x | 7.08µM* | x | 1.0 | 17.9%
O=c1c(CO)cc(CO)cc(CO)c1O | -17.5% | i | -5.1% | x | 5.0 | 0.0%
COC(=O)CNC(=O)/C=C/c1ccccc1 | x | x | x | x | -4.8 | x
COc1cc(-c2noc(C)c2C#Cc2ccsc2)cc(OC)c1OC | -19.9% | i | 11.2µM* | 0.0% | -1.5 | -2.3%
CCc1ccc([C@H]2[C@@H]3C(=O)C[C@@H]4C(=O)N(c5ccccc5)C(=O)[C@@H]4[C@@H]3CN2S(=O)(=O)c2ccc(C)cc2)cc1 | -2.7% | i | -9.9% | 46.2% | -2.6 | x
CCCCCc1cc(=O)oc2c(C(CCN(CC)CC)c3ccc(OC)cc3)c(OC)cc(OC)c12 (centres undefined) | -101.3% | 31.6µM* | u | u | 9.2 | 0.0%
COc1ccc(-n2cccc2C=O)cc1 | -2.0% | i | 8.3% | 1.2% | -5.7 | 0.6%
COc1cccc(-c2ncn(CCc3ccccc3OC)c2C(C)C)c1 | x | 11.2µM* | x | u | 3.0 | x
O=C1[C@H](Cc2ccccc2)NCC=CC[C@H](c2ccc(Cl)cc2)N1Cc1ccccc1 | -39.3% | u | 17.8µM* | u | 2.1 | 2.1%
Cc1ccc(C)c(-n2sc3ccc(F)cc3c2=O)c1 | -52.6% | u | 10µM* | u | -11.7 | -30.5%
COc1cc2nc(-c3ccc(C)cc3)oc(=O)c2cc1OC | x | x | x | x | -30.4* | x
COc1cccc(S(=O)(=O)NCc2ccc(C(=O)Nc3cccc(Cl)c3)cc2)c1 | -3.1% | u | -13.5% | 15.8µM* | -5.3 | 3.1%
COC(=O)CCC(=O)NC(=S)Nc1sc(C)c(C)c1C(N)=O | -35.7% | u | 11.2µM* | -4.1% | -3.7 | -1.4%
O=C(Cc1ccccc1)Nc1ccccc1N1CCOCC1 | 6.4% | i | -5.0% | -3.8% | -2.6 | 1.0%
COC(=O)c1ccc(-n2nnnc2SCC(=O)Nc2cc(OC)ccc2OC)cc1 | 8.2% | i | 1.4% | -1.8% | -6.2 | 3.7%
CCc1nc2ccc(C(=O)Nc3ccc(OC)c(OC)c3)cn2c1N(C)Cc1ccc(OC)cc1 | -28.2% | u | 0.3% | u | -12.0 | x
COc1ccccc1CNC(=O)c1ccc(-c2ccccc2C(F)(F)F)o1 | -50.7% | i | u | 0.1% | 0.1 | 6.1%
SMILES | HepG2 tox | S2 tox | TGFb SMAD3 inh | ATXN2 expr inh | LDHA inh | mIDH1 inhibitor
CN(C)S(=O)(=O)c1cccc(NC(=O)c2ccc(COc3ccccc3)cc2)c1 | -32.8% | 12.6µM* | -20.8% | u | -4.1 | -0.1%
CCOc1ccc(S(=O)(=O)NCc2ccccn2)cc1C | x | x | x | x | 16.7 | x
Cc1cc2cc(CN)ccc2[nH]1 | x | x | x | x | 5.8 | x
N#Cc1nc(-c2ccc(F)cc2)oc1N1CCN(Cc2ccccc2)CC1 | x | x | x | x | -34.4* | x
CNC(=S)N/N=C/c1ccc(-c2cccc(C(=O)O)c2)o1 | 11.2µM* | i | 18.0% | 39.7% | -4.9 | -5.8%
O=C1/C(=C\c2cccc([N+](=O)[O-])c2O)SC(=S)N1Cc1ccccc1 | -41.7% | u | 10µM* | u | 4.4 | 2.4%
CCOc1ccc(NS(=O)(=O)c2ccc3[nH]cc(C(=O)N4CCCCCC4)c(=O)c3c2)cc1 | 6.2% | i | -0.7% | 25.5% | 2.6 | 18.1%
O=C1CSC(=S)N1Cc1cccnc1 | -26.3% | u | 7.94µM* | u | 11.7 | -3.8%
COc1ccc(CS(=O)(=O)/C(Cl)=C(/Cl)C(=O)Nc2ccc(OC)nc2)cc1 | -106.9% | u | u | 12.6µM* | -3.7 | 4.6%
Cc1ccccc1C(=O)Oc1ccc(F)cc1C(=O)/C=C/c1ccccc1F | x | x | x | x | 4.4 | x
O=C1CCCN1CCCNCC(=O)N1c2ccccc2Sc2ccccc21 | -21.7% | i | 6.3% | 1.1% | -41.1* | 0.9%
CCc1nnc(N/N=C/c2cccs2)n1N | -98.1% | i | 12.6µM* | -9.5% | 39.4 | 12.1%
O=C1[C@H](Cc2ccccc2)NCC=CC[C@H](c2ccc(Cl)cc2)N1Cc1ccc(Cl)cc1 | -59.9% | 31.6µM* | u | u | -0.4 | -3.1%
NC(=O)SCC(=O)Nc1ccc(Cl)c(Cl)c1 | -61.2% | i | 12.6µM* | u | -3.6 | -2.5%
COc1ccc(C(=O)/C=C2\C(=O)Nc3ccc(Br)cc32)cc1 | -42.9% | u | u | u | -1.4 | -3.2%
CCCN1C(=O)c2[nH]nc(-c3ccccc3O)c2C1c1cccc(OCc2ccccc2)c1 (centres undefined) | 15.8µM* | x | 11.2µM* | x | -2.3 | -6.0%
CCN(CC)C(=O)CC(c1ccc(N(C)C)cc1)c1c(OC)cc(OC)c2ccc(=O)oc12 (centres undefined) | 3.5% | u | 2.3% | -13.3% | 0.7 | -10.2%
Cc1ccccc1C(=O)Oc1cc(-c2ccc3c(c2)OCO3)cc(=O)c2c(C)oc(C)c12 | -15.0% | i | 91.9% | -24.4% | 3.0 | 19.1%

Bioassay records as filed in PubChem.
